Laboratory results taken from PubChem BioAssay (EPA / NIEHS).
“And” between values parts separate entries of the source, which are not always exact repeats. Identical values can stand only once. A structure can be active in one record and inactive in another. The source made the active and inactive calls. How the source made its calls: active means hit-call score of the fitted dose curve at least 0.9, where 1 is the maximum; inactive means score below 0.9.

Experiments:
[1] = read-out: Tissue Factor, F3 (gene 2152); experiment: BSK_CASM3C_TissueFactor: BioMAP Diversity Plus: CASM3C Assay for Tissue Factor Biomarker Activity (AID 2283052); conditions: primary human coronary artery smooth muscle cells; actives raise or lower the signal;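 further: cell surface tissue factor protein level read by ELISA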
[2] = read-out: Interferon-gamma inducible Protein 10 (IP10), CXCL10 (gene 3627); experiment: BSK_hDFCGF_IP10: BioMAP Diversity Plus: hDFCGF Assay for Interferon-gamma inducible Protein 10 (IP10) Biomarker Activity (AID 2283053); conditions: primary human foreskin fibroblasts; actives raise or lower the signal
Procedure, shortened: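 Primary foreskin fibroblasts, human; 24 h compound exposure; IP-10 by ELISA; bidirectional fit vs DMSO.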

[3] = read-out: Urokinase-type plasminogen activator receptor (uPAR), PLAUR (gene 5329); experiment: BSK_CASM3C_uPAR: BioMAP Diversity Plus: CASM3C Assay for Urokinase-type plasminogen activator receptor (uPAR) Biomarker Activity (AID 2283054); conditions: primary human coronary artery smooth muscle cells; actives raise or lower the signal;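 further: cell-surface uPAR protein level quantified by ELISA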
[4] = read-out: Vascular cell adhesion molecule 1 (VCAM1), VCAM1 (gene 7412); experiment: BSK_CASM3C_VCAM1: BioMAP Diversity Plus: CASM3C Assay for Vascular cell adhesion molecule 1 (VCAM1) Biomarker Activity (AID 2283055); conditions: primary human coronary artery smooth muscle cells; actives raise or lower the signal;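 further: VCAM-1 protein level quantified by ELISA on the cells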
[5] = read-out: Epidermal growth factor receptor (EGFR), EGFR (gene 1956); experiment: BSK_hDFCGF_EGFR: BioMAP Diversity Plus: hDFCGF Assay for Epidermal growth factor receptor (EGFR) Biomarker Activity (AID 2283057); conditions: primary human foreskin fibroblasts; actives raise or lower the signal
Procedure, shortened: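 hDFCGF system, primary human foreskin fibroblasts; compound 24 h; EGFR measured by ELISA; DMSO = negative control/baseline; bidirectional fitting.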

[6] = read-out: Interleukin-8 (IL8), CXCL8 (gene 3576); experiment: BSK_hDFCGF_IL8: BioMAP Diversity Plus: hDFCGF Assay for Interleukin-8 (IL8) Biomarker Activity (AID 2283058); conditions: primary human foreskin fibroblasts; actives raise or lower the signal
Procedure, shortened: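 Cells used are human skin primary fibroblasts. Chemical is added, cultures run 24 h, then IL-8 is quantified by ELISA, and gain or loss versus DMSO control is fitted in both directions.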

[7] = BSK_hDFCGF_Proliferation: Cell Proliferation Assessment in the BioMAP Diversity Plus: hDFCGF Assay (AID 2283059); conditions: primary human foreskin fibroblasts;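 further: curves fitted for both rise and fall of signal versus DMSO baseline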
Procedure, shortened: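 Primary human foreskin fibroblasts, sub-confluent; […]; 10% TCA fix, 0.1% SRB stain, A560 total protein. Gain/loss fitted bidirectionally vs DMSO control.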

[8] = read-out: Macrophage colony-stimulating factor (MCSF), CSF1 (gene 1435); experiment: BSK_hDFCGF_MCSF: BioMAP Diversity Plus: hDFCGF Assay for Macrophage colony-stimulating factor (MCSF) Biomarker Activity (AID 2283060); conditions: primary human foreskin fibroblasts; actives raise or lower the signal
Procedure, shortened: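 Primary human foreskin fibroblasts dosed with chemical; 24 h later, M-CSF quantified by ELISA; curves fitted in both directions vs DMSO negative control.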

[9] = BSK_hDFCGF_SRB: Viability Assessment in the BioMAP Diversity Plus: hDFCGF Assay (AID 2283061); conditions: primary human foreskin fibroblasts;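 further: cells exposed to compound for 24 h before the read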
Procedure, shortened: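 Readout is SRB absorbance at 560 nm, reflecting total protein in parallel cultures of human foreskin fibroblasts harvested 24 h after chemical dosing. Activity was fitted bidirectionally relative to DMSO.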

[10] = read-out: TIMP metallopeptidase inhibitor 1 (TIMP1), TIMP1 (gene 7076); experiment: BSK_hDFCGF_TIMP1: BioMAP Diversity Plus: hDFCGF Assay for TIMP metallopeptidase inhibitor 1 (TIMP1) Biomarker Activity (AID 2283062); conditions: primary human foreskin fibroblasts; actives raise or lower the signal
Procedure, shortened: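 Human skin fibroblasts (primary), hDFCGF system; compound exposure 24 h; TIMP-1 by ELISA; bidirectional fit vs DMSO negative control; overt cytotoxicity by SRB in parallel wells.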

[11] = read-out: Monokine induced gamma interferon (MIG), CXCL9 (gene 4283); experiment: BSK_hDFCGF_MIG: BioMAP Diversity Plus: hDFCGF Assay for Monokine induced gamma interferon (MIG) Biomarker Activity (AID 2283063); conditions: primary human foreskin fibroblasts; actives raise or lower the signal
Procedure, shortened: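 Chemicals were added to primary human foreskin fibroblast cultures, which were sampled 24 h later. MIG levels were then quantified by ELISA and responses fitted in both directions relative to DMSO.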

[12] = read-out: Matrix Metallopeptidase 1 (MMP1), MMP1 (gene 4312); experiment: BSK_hDFCGF_MMP1: BioMAP Diversity Plus: hDFCGF Assay for Matrix Metallopeptidase 1 (MMP1) Biomarker Activity (AID 2283064); conditions: primary human foreskin fibroblasts; actives raise or lower the signal
Procedure, shortened: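 Primary human foreskin fibroblasts in the hDFCGF system were dosed with test chemical, and MMP1 was measured by ELISA 24 h later. Values come from bidirectional curve fitting against the DMSO baseline.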

[13] = read-out: Vascular cell adhesion molecule 1 (VCAM1), VCAM1 (gene 7412); experiment: BSK_hDFCGF_VCAM1: BioMAP Diversity Plus: hDFCGF Assay for Vascular cell adhesion molecule 1 (VCAM1) Biomarker Activity (AID 2283065); conditions: primary human foreskin fibroblasts; actives raise or lower the signal;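 on AC50: VCAM-1 protein level quantified by ELISA after 24 h chemical exposure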
Procedure, shortened: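 Human foreskin fibroblast primary cells, chemical exposure 24 h; VCAM-1 by ELISA; bidirectional fit, DMSO = negative control/baseline.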

[14] = read-out: Plasminogen activator inhibitor-1 (PAI1), SERPINE1 (gene 5054); experiment: BSK_hDFCGF_PAI1: BioMAP Diversity Plus: hDFCGF Assay for Plasminogen activator inhibitor-1 (PAI1) Biomarker Activity (AID 2283066); conditions: primary human foreskin fibroblasts; actives raise or lower the signal
Procedure, shortened: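 Primary dermal fibroblasts (human foreskin), hDFCGF system; compound 24 h; PAI-1 by ELISA; bidirectional fit vs DMSO control.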

[15] = read-out: Intercellular Adhesion Molecule 1 (ICAM1), ICAM1 (gene 3383); experiment: BSK_KF3CT_ICAM1: BioMAP Diversity Plus: KF3CT Assay for Intercellular Adhesion Molecule 1 (ICAM1) Biomarker Activity (AID 2283067); conditions: primary human keratinocytes with fibroblasts; actives raise or lower the signal
Procedure, shortened: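 ICAM-1 levels are measured by ELISA 24 h after dosing a primary human co-culture of keratinocytes and foreskin fibroblasts. Activity in either direction is fitted relative to DMSO vehicle.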

[16] = read-out: Interferon-gamma inducible Protein 10 (IP10), CXCL10 (gene 3627); experiment: BSK_KF3CT_IP10: BioMAP Diversity Plus: KF3CT Assay for Interferon-gamma inducible Protein 10 (IP10) Biomarker Activity (AID 2283068); conditions: primary human keratinocytes with fibroblasts; actives raise or lower the signal
Procedure, shortened: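 In a primary skin co-culture of keratinocytes and fibroblasts, IP-10 is quantified by ELISA at 24 h after dosing. SRB staining of parallel wells monitors overt toxicity. Curves are fitted both directions against DMSO.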

[17] = BSK_KF3CT_SRB: Viability Assessment in the BioMAP Diversity Plus: KF3CT Assay (AID 2283069); conditions: primary human keratinocytes with fibroblasts;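 further: total protein by sulforhodamine B staining as a cytotoxicity measure; read 24 h after compound addition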
Procedure, shortened: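 Human primary keratinocyte plus foreskin fibroblast co-culture exposed to chemicals for 24 h. Total protein measured by 0.1% sulforhodamine B staining after 10% TCA fixation, read at 560 nm; bidirectional fitting versus DMSO baseline.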

[18] = read-out: Interleukin-1 alpha (IL1a), IL1A (gene 3552); experiment: BSK_KF3CT_IL1a: BioMAP Diversity Plus: KF3CT Assay for Interleukin-1 alpha (IL1a) Biomarker Activity (AID 2283070); conditions: primary human keratinocytes with fibroblasts; actives raise or lower the signal
Procedure, shortened: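 Human keratinocyte plus foreskin fibroblast primary co-culture, sampled 24 h after chemical dosing. IL-1a measured by ELISA; responses fitted bidirectionally against DMSO baseline (negative control), so gain or loss of signal both count.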

[19] = read-out: TIMP metallopeptidase inhibitor 2 (TIMP2), TIMP2 (gene 7077); experiment: BSK_KF3CT_TIMP2: BioMAP Diversity Plus: KF3CT Assay for TIMP metallopeptidase inhibitor 2 (TIMP2) Biomarker Activity (AID 2283071); conditions: primary human keratinocytes with fibroblasts; actives raise or lower the signal
Procedure, shortened: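 Cells: human keratinocytes co-cultured with foreskin fibroblasts. Treat with chemical, 24 h. Measure TIMP-2 by ELISA; fit curves bidirectionally vs DMSO baseline.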

[20] = read-out: Collagen III, COL3A1 (gene 1281); experiment: BSK_hDFCGF_CollagenIII: BioMAP Diversity Plus: hDFCGF Assay for Collagen III Biomarker Activity (AID 2283056); conditions: primary human foreskin fibroblasts; actives raise or lower the signal
Procedure, shortened: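 ELISA read-out of collagen III from human skin fibroblast cultures sampled 24 h post-dosing. Values were derived by bidirectional fitting relative to the DMSO vehicle control.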

Measured: AC50

CCCN(CCC)c1c([N+](=O)[O-])cc(C(F)(F)F)c(N)c1[N+](=O)[O-]
inactive: [1] | [3] | [4] | [5] | [6]
active: [2] 31.3 µM | [7] 26.7 µM | [8] 27.9 µM | [9] 33.3 µM | [10] 30.2 µM | [11] 35.9 µM | [12] 35.5 µM | [13] 26.9 µM | [14] 20 µM | [15] 36 µM | [16] 34.7 µM | [17] 31.3 µM | [18] 31.3 µM | [19] 30.6 µM

CCC(C)OC(=O)N1CCCCC1CCO (stereo not given)
not listed: [7]
inactive: all other assays above

CC(C)(c1ccc(O)cc1)c1ccc(O)cc1
active: [2] 14.4 µM | [7] 26.2 µM [middle of 4 runs] | [13] 8.38 µM
inactive: [1] | [2] | [3] | [4] | [5] | [6] | [8] | [9] | [10] | [11] | [12] | [13] | [14] | [15] | [16] | [17] | [18] | [19]

CCNc1nc(N)nc(Cl)n1
not listed: [7]
inactive: all other assays above

CCCCCCC(C)OC(=O)COc1nc(F)c(Cl)c(N)c1Cl (stereo not given)
active: [2] 13.5 µM | [4] 32.8 µM | [20] 20 µM | [6] 29.6 µM | [8] 13.8 µM | [9] 14.9 µM | [10] 26 µM | [11] 15 µM | [12] 30.3 µM | [13] 13.4 µM | [14] 25.8 µM | [15] 31.4 µM | [17] 30.4 µM | [18] 33.3 µM | [19] 31.6 µM
inactive: [1] | [3] | [5] | [16]

COC(=O)c1ccccc1C(=O)O
active: [2] 31.5 µM | [10] 6.58 µM | [16] 10.4 µM
inactive: all other assays above

N[C@@H](Cc1cc(I)c(Oc2ccc(O)c(I)c2)c(I)c1)C(=O)O
active: [13] 6.76 µM
not listed: [7]
inactive: all other assays above

C[C@]12CC[C@@H]3c4ccc(O)cc4C[C@@H](CCCCCCCCCS(=O)CCCC(F)(F)C(F)(F)F)[C@H]3[C@@H]1CC[C@@H]2O (stereo not given in full)
active: [7] 4.75 µM | [14] 1.64 µM
not listed: [20]
inactive: all other assays above

N#CSCSc1nc2ccccc2s1
inactive: [1] | [5] | [6] | [17]
active: [1] 1.85 µM | [2] 1.49 µM and 227 nM | [3] 5.35 µM and 30 µM | [4] 6.34 µM and 27.7 µM | [5] 2.01 µM | [6] 2.43 µM | [8] 1.56 µM and 1.28 µM | [9] 1.08 µM and 155 nM | [10] 1.63 µM and 148 nM | [11] 1.67 µM and 1.3 µM | [12] 1.82 µM and 1.61 µM | [13] 1.37 µM and 460 nM | [14] 1.72 µM and 627 nM | [15] 7.09 µM and 10.6 µM | [16] 7.03 µM and 11.6 µM | [17] 5.31 µM | [18] 7.76 µM and 11.4 µM | [19] 4.19 µM and 10.2 µM

C#C[C@]1(O)CC[C@H]2[C@@H]3CCC4=CC(=O)CC[C@@H]4[C@H]3CC[C@@]21CC
not listed: [7]
inactive: all other assays above

COC(=O)c1ccccc1S(=O)(=O)NC(=O)Nc1nc(OC(F)F)cc(OC(F)F)n1
inactive: all assays above

COC(=O)c1ccc(CNS(C)(=O)=O)cc1S(=O)(=O)NC(=O)Nc1nc(OC)cc(OC)n1
not listed: [20]
inactive: all other assays above
